Assay [1] is described as follows: qHTS assay to test for compound auto fluorescence at 535 nm (green) in HEK293 cells (AID 720680). For orientation: In qHTS, concentration-response curves come from the screen itself.
The nature of assay [2]: qHTS assay to test for compound auto fluorescence at 460 nm (blue) in HEK293 cell free culture (AID 720681). In outline: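 Compounds were added to cell-free DMEM with 10% FBS and fluorescence read directly. The blue channel used 405 nm excitation and 460 nm emission, with triamterene as the reference fluorophore.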
Assay [3] in a line: qHTS assay to test for compound auto fluorescence at 535 nm (green) in HEK293 cell free culture (AID 720682). The essentials:
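Using fluorescein as calibrant, autofluorescence was quantified at 485/535 nm in cell-free DMEM containing 10% FBS after pintool addition of compound or vehicle.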

The nature of assay [4]: qHTS assay to test for compound auto fluorescence at 590 nm (red) in HEK293 cell free culture (AID 720683). The essentials: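 Cell-free wells of DMEM with 10% FBS received compound, and intrinsic fluorescence was read at excitation/emission 540/590 nm. Values expressed as equivalence to Rose Bengal sodium.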
Assay [5] in a line: qHTS assay to test for compound auto fluorescence at 590 nm (red) in HepG2 cell free culture (AID 720684). In outline: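 Compounds are added to culture medium (MEM, 10% FBS) lacking cells, then fluorescence is read at excitation 540 nm, emission 590 nm, with Rose Bengal sodium as the equivalency standard.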
Assay [6] is described as follows: qHTS assay to test for compound auto fluorescence at 460 nm (blue) in HepG2 cell free culture (AID 720685). The essentials:
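Compound (23 nL) or DMSO pinned into cell-free MEM with 10% FBS; blue fluorescence read at 405/460 nm excitation/emission, expressed as auto-fluorescence equivalency to triamterene.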

The nature of assay [7]: qHTS assay to test for compound auto fluorescence at 535 nm (green) in HepG2 cell free culture (AID 720686).
A short description of assay [8]: qHTS assay to test for compound auto fluorescence at 460 nm (blue) in HepG2 cells (AID 720687). In outline:
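HepG2 cells in MEM with 10% FBS, attached overnight at 37 C, were exposed to compound or DMSO for 1 hr at 37 C, 5% CO2. Blue fluorescence was read at 405/460 nm, with triamterene as reference fluorophore.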

A short description of assay [9]: qHTS assay to identify small molecule antagonists of the glucocorticoid receptor (GR) signaling pathway - cell viability counter screen (AID 720693). Note: nearly all actives have a fitted effect of over 55% in size.
A short description of assay [10]: qHTS assay for identifying genotoxic compounds that show differential cytotoxicity against isogenic chicken DT40 cell lines with known DNA damage response pathways - wild type cell line (AID 743012). Note: nearly all actives have a fitted effect of over 60% in size. Note: potency is the fitted concentration of half-maximal effect. In outline:
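Using parental DT40 (300 cells/well), compounds delivered in DMSO incubate 40 h at 37 C/5% CO2. CellTiter-Glo reagent then stands 30 min at room temperature, and luminescence gives cell viability.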

Assay [11] is described as follows: qHTS assay for identifying genotoxic compounds that show differential cytotoxicity against isogenic chicken DT40 cell lines with known DNA damage response pathways - Rev3 mutant cell line (AID 743014). Note: nearly all actives have a fitted effect of over 55% in size. Note: potency is the fitted concentration of half-maximal effect.
Assay [12] can be described thus: qHTS assay to identify small molecule antagonists of the androgen receptor (AR) signaling pathway - cell viability counter screen (AID 743033; note: nearly all actives have a fitted effect of over 45% in size).
In assay [13] the target is Androgen receptor (Homo sapiens) (UniProt P10275). Nature of the assay: qHTS assay to identify small molecule antagonists of the androgen receptor (AR) signaling pathway (AID 743035; active = well fitted inhibition curve with a large enough effect in the signal ratio in the repeat runs, not every such curve was filed as active; the % refers to the signal ratio). In outline:
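Using qHTS, AR-UAS-bla GripTite HEK293 cells received compound, then R1881, and were cultured 16 h at 37C/5% CO2 before a 2 h room-temperature LiveBLAzer B/G FRET substrate step and fluorescence measurement.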

Assay [14] shares this target. In words: qHTS assay to identify small molecule agonists of the androgen receptor (AR) signaling pathway (AID 743036; active = well fitted activation curve with a large enough effect in the signal ratio in the repeat runs, with a control signal flat, not every such curve was filed as active; the % refers to the signal ratio). The essentials:
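In this Tox21 qHTS, 2,000 HEK293 AR-bla cells per well were incubated with compounds for 16 h at 37C and 5% CO2. Fluorescence intensity was recorded 2 h after adding LiveBLAzer B/G FRET substrate at room temperature.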

Assay [15] shares this target. Nature of the assay: qHTS assay to identify small molecule agonists of the androgen receptor (AR) signaling pathway using the MDA cell line (AID 743040; note: nearly all actives have a fitted effect of over 20% in size). In outline:
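Human breast carcinoma MDA-kb2 reporter cells (MMTV-luc, AR/GR elements) were treated for 16 h at 37C in 0% CO2 following a 5 h settling period. Signal was quantified by ONE-Glo luminescence.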

A short description of assay [16]: qHTS assay to identify small molecule antagonists of the androgen receptor (AR) signaling pathway using the MDA cell line - cell viability counter screen (AID 743041; note: nearly all actives have a fitted effect of over 45% in size). In outline:
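Same-well cytotoxicity was assessed by CellTiter-Fluor in MDA-kb2 AR-luc cells after 16 h of compound treatment under R1881 agonism.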

Assay [17] concerns the target Androgen receptor (Homo sapiens) (UniProt P10275). Nature of the assay: qHTS assay to identify small molecule antagonists of the androgen receptor (AR) signaling pathway using the MDA cell line (AID 743042; note: nearly all actives have a fitted effect of over 55% in size). The essentials: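 MDA-kb2 breast carcinoma cells carrying MMTV-luciferase (AR/GR responsive) were co-treated with compounds and the agonist R1881 for 16 h at 37C. Inhibition read as ONE-Glo luminescence; CellTiter-Fluor fluorescence measured in parallel for cytotoxicity.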

Assay [18] in a line: qHTS assay for identifying genotoxic compounds that show differential cytotoxicity against isogenic chicken DT40 cell lines with known DNA damage response pathways - Rad54/Ku70 mutant cell line (AID 743015). Note: nearly all actives have a fitted effect of over 60% in size. Note: potency is the fitted concentration of half-maximal effect.
Assay [19] concerns the target Glucocorticoid receptor (Homo sapiens) (UniProt P04150). In words: qHTS assay to identify small molecule antagonists of the glucocorticoid receptor (GR) signaling pathway (AID 720692; active = well fitted inhibition curve with a large enough effect in the signal ratio in the repeat runs, not every such curve was filed as active; the % refers to the signal ratio). In outline:
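Dexamethasone (5 nM final) stimulated a stably integrated GRE-beta-lactamase reporter in HeLa cells during 18 h co-incubation with compounds; signal was quantified as fluorescence intensity of B/G FRET substrate after 2 h.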

Results filed as inconclusive are left out. Activity calls are given as the source filed them. Unless noted, calls come from the whole dose curve; as a rule, active = well fitted curve in the direction sought with a large enough effect in the repeat runs; inconclusive = weak or mixed curves; inactive = no such curve, though single readings can be large; an effect the other way counts as inactive or inconclusive.

Chain of Androgen receptor (Homo sapiens) (P10275 whole entry, looked up): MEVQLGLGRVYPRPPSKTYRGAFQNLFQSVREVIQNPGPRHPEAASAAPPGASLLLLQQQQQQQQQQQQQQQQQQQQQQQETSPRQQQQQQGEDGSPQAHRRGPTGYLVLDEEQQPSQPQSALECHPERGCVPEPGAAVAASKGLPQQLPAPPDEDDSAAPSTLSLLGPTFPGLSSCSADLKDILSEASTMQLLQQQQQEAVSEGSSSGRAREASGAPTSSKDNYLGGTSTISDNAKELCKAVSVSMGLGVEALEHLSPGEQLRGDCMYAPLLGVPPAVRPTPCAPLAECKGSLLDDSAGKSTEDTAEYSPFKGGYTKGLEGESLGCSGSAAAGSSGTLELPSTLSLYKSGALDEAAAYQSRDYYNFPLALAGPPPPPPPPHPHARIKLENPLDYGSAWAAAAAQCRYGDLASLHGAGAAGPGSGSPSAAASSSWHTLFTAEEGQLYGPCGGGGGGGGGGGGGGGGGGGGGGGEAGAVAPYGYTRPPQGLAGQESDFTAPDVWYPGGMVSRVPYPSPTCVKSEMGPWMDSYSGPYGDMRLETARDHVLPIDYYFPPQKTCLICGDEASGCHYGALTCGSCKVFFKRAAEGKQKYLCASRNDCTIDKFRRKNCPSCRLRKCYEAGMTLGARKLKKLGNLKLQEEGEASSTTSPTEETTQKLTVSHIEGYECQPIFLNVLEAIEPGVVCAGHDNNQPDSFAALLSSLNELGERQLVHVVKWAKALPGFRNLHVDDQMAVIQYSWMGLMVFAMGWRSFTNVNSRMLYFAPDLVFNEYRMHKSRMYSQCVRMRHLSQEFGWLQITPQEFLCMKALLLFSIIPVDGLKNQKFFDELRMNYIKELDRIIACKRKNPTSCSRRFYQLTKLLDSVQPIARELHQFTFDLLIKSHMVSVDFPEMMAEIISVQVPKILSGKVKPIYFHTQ
Chain of Glucocorticoid receptor (Homo sapiens) (P04150 whole entry, looked up): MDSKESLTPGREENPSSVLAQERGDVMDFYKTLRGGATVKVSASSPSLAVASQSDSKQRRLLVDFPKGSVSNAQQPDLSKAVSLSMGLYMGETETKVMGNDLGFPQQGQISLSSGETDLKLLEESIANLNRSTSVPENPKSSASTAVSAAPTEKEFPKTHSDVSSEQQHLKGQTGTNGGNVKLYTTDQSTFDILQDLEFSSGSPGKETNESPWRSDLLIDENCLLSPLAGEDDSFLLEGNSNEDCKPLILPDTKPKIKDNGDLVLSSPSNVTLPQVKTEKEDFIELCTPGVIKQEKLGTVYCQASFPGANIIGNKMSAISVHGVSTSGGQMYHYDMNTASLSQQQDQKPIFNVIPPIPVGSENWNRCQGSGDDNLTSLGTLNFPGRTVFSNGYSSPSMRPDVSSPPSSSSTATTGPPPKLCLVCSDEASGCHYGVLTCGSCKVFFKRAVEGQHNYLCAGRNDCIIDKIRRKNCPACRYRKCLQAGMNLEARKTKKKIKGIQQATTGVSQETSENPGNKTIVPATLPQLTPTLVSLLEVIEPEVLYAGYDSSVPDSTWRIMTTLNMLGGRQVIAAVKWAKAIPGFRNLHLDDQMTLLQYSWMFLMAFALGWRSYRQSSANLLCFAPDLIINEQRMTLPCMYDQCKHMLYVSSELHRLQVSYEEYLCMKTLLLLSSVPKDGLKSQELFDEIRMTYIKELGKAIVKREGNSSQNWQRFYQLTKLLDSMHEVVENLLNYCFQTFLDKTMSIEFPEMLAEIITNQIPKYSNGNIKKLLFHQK

`CNC(=O)Oc1c(C(C)(C)C)cc(C)cc1C(C)(C)C`: the molecule was called inactive in [1], in assay [2], in [3], in assay [4], in [5] and in [6]. Also, the molecule was called inactive in assay [7], in assay [8], in [14] and in assay [17]. Moreover, the Potency result in assay [9], in assay [10], in assay [11], in assay [12], in [13] and in assay [15] was “inactive” throughout. The Potency result in assay [16] is “inactive”.
As to `CC(Cl)(Cl)[N+](=O)[O-]`, the molecule was called inactive in assay [1], in [2], in assay [3], in assay [4], in assay [5] and in assay [6]. For the same molecule, the molecule was called inactive in assay [7], in [8], in assay [14] and in [17]. Besides, the Potency entry in assay [9], in [10], in assay [11], in assay [18], in assay [12] and in assay [13] was “inactive” each time. The Potency entry in assay [15] and in assay [16] was “inactive” throughout.
For `CCOP(=O)(N=C1SCCS1)OCC`, the outcome in [1], in assay [2], in assay [3], in [4], in [5] and in assay [6] was inactive. Further, the call in assay [7] and in [8] was inactive. In addition, the Potency entry in assay [9], in assay [10], in assay [11], in assay [18], in assay [12] and in [16] was “inactive” in each case.
Consider `CCN(CC)CCOC(=O)C(C)(c1ccccc1)c1ccccc1`, for which the result in [1], in assay [2], in assay [3], in assay [4], in assay [5] and in [6] was inactive. The outcome in [7] and in assay [8] was inactive. The Potency result in assay [9], in [12] and in assay [16] was “inactive” throughout. Further, the Potency is 8.41 µM (active) in assay [10], 11.9 µM (active) in assay [11] and 23.7 µM (active) in assay [18].
As to `c1coc(-c2nc3ccccc3[nH]2)c1`, the call in [1], in [2], in [3], in [4], in [5] and in assay [6] was inactive. Further, the molecule was called inactive in assay [7] and in assay [8]. For the same molecule, the Potency result in assay [19] and in [16] was “inactive” each time. Besides, the Potency in assay [10] is 54.5 µM (active); in [11], 24.3 µM (active); in [18], 54.5 µM (active).
For the molecule `CCC1(c2ccccc2)C(=O)N=C(O)NC1=O` (stereo not drawn), the molecule was classed as inactive in assay [1], in assay [2], in assay [3], in assay [4], in [5] and in [6]. Moreover, the call in assay [7] and in assay [8] was inactive. Besides, the Potency entry in assay [9], in assay [10], in assay [11], in assay [12] and in assay [16] was “inactive” each time.
On to `O=NN1CCN(N=O)CC1`, for which the outcome in [1], in assay [2], in assay [3], in [4], in assay [5] and in assay [6] was inactive. The result in assay [7] and in [8] was inactive. In addition, the Potency entry in assay [9], in assay [10], in assay [11], in [18], in [12] and in assay [16] was “inactive” each time.
Consider `CCCCCCI`, for which the outcome in assay [1], in assay [2], in assay [3], in [4], in assay [5] and in [6] was inactive. Also, the result in [7], in [8], in assay [14] and in assay [17] was inactive. The Potency result in assay [9], in assay [10], in [11], in [18], in assay [13] and in [15] was “inactive” each time. In assay [16], the Potency result is “inactive”.
As for `N#CC(Cl)(Cl)Cl`, the molecule was classed as inactive in assay [1], in [2], in assay [3], in [4], in assay [5] and in assay [6]. The outcome in assay [7], in assay [8], in [14] and in assay [17] was inactive. For the same molecule, the Potency entry in assay [9], in assay [10], in assay [11], in assay [18], in assay [12] and in assay [13] was “inactive” throughout. Besides, the Potency result in [15] and in assay [16] was “inactive” each time.
For `Oc1c(Cl)cccc1Cl`, the outcome in [1], in [2], in assay [3], in assay [4], in assay [5] and in assay [6] was inactive. The molecule was classed as inactive in assay [7] and in assay [8]. The Potency entry in assay [9], in [10], in assay [11], in assay [18], in assay [12] and in [16] was “inactive” throughout.
For the molecule `CCCCCCBr`, the call in assay [1], in [2], in [3], in assay [4], in [5] and in assay [6] was inactive. Besides, the result in assay [7] and in assay [8] was inactive. Moreover, the Potency result in assay [9], in assay [10], in [11], in assay [18] and in [16] was “inactive” throughout.
Turning to `C(CCOCC1CO1)COCC1CO1` (stereo not drawn), the molecule was called inactive in assay [1], in assay [2], in [3], in [4], in [5] and in assay [6]. The result in [7] and in assay [8] was inactive. For the same molecule, the Potency entry in assay [9], in assay [12] and in assay [16] was “inactive” in each case. Also, the Potency in assay [10] is 12 µM (active); in assay [11] it was 1.07 µM (active); in assay [18], 15.1 µM (active).
As for `O=[N+]([O-])c1ccc2c3c(cccc13)CC2`, the molecule was classed as inactive in [1], in [2], in assay [3], in assay [4], in assay [5] and in [6]. Moreover, the call in assay [7] and in assay [8] was inactive. For the same molecule, the Potency entry in assay [9], in [10], in assay [12] and in [16] was “inactive” throughout. For the same molecule, in assay [11], the Potency was 19.3 µM (active).
For `CCCCOC(=O)c1ccccc1N`, the outcome in [1], in assay [2], in assay [3], in assay [4], in [5] and in [6] was inactive. Also, the molecule was called inactive in assay [7] and in assay [8]. In addition, the Potency result in [9], in assay [10], in assay [11], in assay [12] and in assay [16] was “inactive” each time.
In the case of `ClC(Br)Br`, the molecule was called inactive in assay [1], in assay [2], in assay [3], in assay [4], in assay [5] and in [6]. For the same molecule, the call in assay [7] and in assay [8] was inactive. The Potency result in assay [9], in assay [10], in assay [11], in [18] and in [16] was “inactive” each time.
As to `CCC(=O)c1ccccc1`, the molecule was called inactive in assay [1], in [2], in assay [3], in assay [4], in assay [5] and in assay [6]. The molecule was classed as inactive in assay [7], in assay [8] and in assay [17]. Further, the Potency result in assay [9], in [10], in assay [11], in assay [18], in assay [12] and in assay [13] was “inactive” in each case. For the same molecule, the Potency entry in assay [15] and in [16] was “inactive” throughout.
Regarding `COc1cc(OC)nc(Oc2cccc(Oc3nc(OC)cc(OC)n3)c2C(=O)O)n1`, the call in assay [1], in [2], in assay [3], in [4], in assay [5] and in [6] was inactive. The molecule was classed as inactive in assay [7], in [8], in [14] and in assay [17]. The Potency result in assay [9], in assay [10], in assay [11], in [18], in [12] and in [13] was “inactive” in each case. In addition, the Potency result in assay [15] and in assay [16] was “inactive” throughout.
